Data on 22 compounds can be found in PubChem BioAssay (EPA / NIEHS).

Inconclusive results are not listed. Activity calls are given as the source filed them. The calls were made as follows: active = hit-call score of the fitted dose curve at least 0.9, where 1 is the maximum; inconclusive = response in the unintended direction; inactive = score below 0.9.

Read-out in the test: organic anion transporter (SLCO1B1), SLCO1B1 (gene 10599)
The test is described as follows: CLD_SLCO1B1_24hr: CellzDirect (CLD) Gene Expression Assay for organic anion transporter (SLCO1B1) at 24 hours (AID 2283690). The protocol: CLD_24hr is a cell-based, multiplexed-readout assay that uses hepatocyte, a human liver primary cell, with measurements taken at 24 hours after chemical dosing in a 96-well plate.CLD_SLCO1B1_24hr is one of 16 assay component(s) measured or calculated from the CLD_24hr assay. It is designed to make measurements of mRNA induction, a form of inducible reporter, as detected with chemiluminescence signals by Quantitative Nuclease Protection Assay (qNPA) technology.Data from the assay component CLD_SLCO1B1_24hr was analyzed at the endpoint, CLD_SLCO1B1_24hr, in the positive analysis fitting direction relative to DMSO as the negative control and baseline of activity. Using a type of inducible reporter, gain-of-signal activity can be used to understand changes in the reporter gene as they relate to the gene SLCO1B1. Furthermore, this assay endpoint can be referred to as a primary readout. To generalize the intended target to other relatable targets, this assay endpoint is annotated to the transporter intended target family, where subfamily is organic anion transporter.
Human hepatocyte cultures were treated daily for two consecutive days with fresh dosing solutions containing appropriate concentrations of the 320 ToxCast chemicals (chemical identities were blinded to CellzDirect and other ToxCast collaborators), vehicle control (0.2% DMSO), and positive control inducers as summarized in Table 1. Due to the large number of treatment groups and chemicals examined, the ToxCast chemicals were divided into two groups (spanning two independent cultures of hepatocytes from separate donor preparations (Hu778: ToxCast plates 1 and 2; Hu776: ToxCast plates 3 and 4). Each preparation of human hepatocyte cultures was treated with respective vehicle control, medium only control, set of six positive controls/reference chemicals for the five hepatic receptor pathways, and a subset of eight of the ToxCast chemicals (indoxacarb, pyrithiobac-sodium, norflurazon, cyhalofop-butyl, methomyl, thiram, acetochlor, and propiconazole). These replicate data, coupled with internal replicates designed within the blinded ToxCast chemical library, provided additional data to evaluate interindividual differences between hepatocyte preparations and their potential impact on chemical profiles.Cell morphology and integrity were evaluated using phase-contrast microscopy as an indicator of hepatocyte cell health (Tyson & Green, 1987). Cultures for each treatment group (i.e., media, vehicle [0.2% DMSO], positive control inducers [multiple concentrations], and the ToxCast chemicals [multiple concentrations]) were observed and cell morphology was assessed relative to vehicle control cultures at each harvest time point (0, 6, 24, or 48 h). […] Images were evaluated at the conclusion of the study to assess changes in cell integrity and account for the effects of chemical exposure on uncharacteristic changes in concentration-dependent gene expression profiles. The results from these determinations of apparent cytotoxicity were annotated (yes/no) alongside the corresponding qNPA data for reference.At the conclusion of each treatment period, hepatocyte cultures (96-well) were washed with 1 volume of HBSS, lysed by addition of 25 ul ArrayPlate lysis buffer (HTG, Tucson, AZ), and 70 ul/well of Denaturation Oil, denatured by incubation at 95C for 10 min, and frozen at approximately -70C until analysis by nuclease protection assay (qNPA) (Roberts et al., 2007). For qNPA analysis, cell lysates were thawed at 50C for approximately 30 min, qNPA probes were added, and samples were incubated at 95C for 10 min to begin the detection process by denaturing the target RNA, dissociating the duplexes and secondary structure hybridization. At the conclusion of the hybridization period, S1 nuclease reagent was added to each sample to digest all nonprotected nucleotides at 50C for 60-90 min. […]
Regarding `OCCOc1ccccc1`, the call was inactive. The result for `O=C(Nc1ccccc1)Nc1cnns1` reads “inactive”.

On to `O=C(O)C(F)(F)C(F)(F)C(F)(F)C(F)(F)C(F)(F)C(F)(F)C(F)(F)F`, for which the compound was called inactive. With `COC(=O)c1ccccc1S(=O)(=O)NC(=O)Nc1nc(C)nc(OC)n1` the entry was “inactive”; with `O=C1c2ccccc2C(=O)N1SC(Cl)(Cl)Cl`, “inactive”; with `N#CN`, “inactive”. With `COP(=O)(OC)OC=C(Cl)Cl` the entry was “inactive”.

As to `COC(=O)c1ccccc1S(=O)(=O)NC(=O)N(C)c1nc(C)nc(OC)n1`, the compound was classed as inactive. The result for `CN1CSC(=S)N(C)C1` reads “inactive”.

Regarding `COP(=S)(OC)Oc1ccc([N+](=O)[O-])cc1`, the outcome was inactive. The result for `CC1(c2ccc(Oc3ccccc3)cc2)OC(=O)N(Nc2ccccc2)C1=O` (configuration not stated) reads “inactive”. The result for `CCN(CC)C(=O)SCc1ccc(Cl)cc1` reads “inactive”; that for `CC[C@H](C)[C@H]1O[C@]2(C=C[C@@H]1C)C[C@@H]1C[C@@H](C/C=C(\C)[C@@H](O[C@H]3C[C@H](OC)[C@@H](O[C@H]4C[C@H](OC)[C@@H](O)[C@H](C)O4)[C@H](C)O3)[C@@H](C)/C=C/C=C3\CO[C@@H]4[C@H](O)C(C)=C[C@@H](C(=O)O1)[C@]34O)O2` (tested in a mixture with another compound), “inactive”. As for `COc1cc(OC)nc(NC(=O)NS(=O)(=O)c2cc(NC=O)ccc2C(=O)N(C)C)n1`, the result was inactive. For the compound `CC(C)OC(=O)Nc1cccc(Cl)c1`, the outcome was inactive. Turning to `CCS(=O)(=O)c1cccnc1S(=O)(=O)NC(=O)Nc1nc(OC)cc(OC)n1`, the outcome was inactive. With `Cc1cc(C)nc(NC(=O)NS(=O)(=O)c2ccccc2C(=O)OC2COC2)n1` the entry was “inactive”. Regarding `CCc1ccc(C(=O)NN(C(=O)c2cc(C)cc(C)c2)C(C)(C)C)cc1`, the compound was classed as inactive.

Regarding `Oc1cc(Cl)ccc1Oc1ccc(Cl)cc1Cl`, the compound was called inactive. With `Oc1ccc(Cl)cc1Cc1ccccc1`, the outcome was inactive. On to `[2H]C1([2H])[n+]2ccccc2-c2cccc[n+]2C1([2H])[2H]`, for which the compound was classed as inactive. As for `CCOCN(C(=O)CCl)c1c(C)cccc1CC`, the result was inactive.
